Source: PubChem BioAssay
This is a sample that favours compounds with a hit; in the whole collection about 4.7% have one here.
NTMT1 inh = NTMT1 methyltransferase inhibition; Potency, µM (highest dose often 114 µM), for inactives: at the top dose activity change, negative = inhibition, actives largely listed as inhibitors; hit rate 2.5% among 59,000; NTMT1 MTase-Glo SAH luminescence, purified enzyme; Q9BV86;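 further: potency means the concentration at half of the fitted maximal effect; plate controls were DMSO vehicle for no effect and no enzyme for full effect; nearly all actives have a fitted effect of over 65% in size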
Target sequence (Q9BV86 whole entry, looked up): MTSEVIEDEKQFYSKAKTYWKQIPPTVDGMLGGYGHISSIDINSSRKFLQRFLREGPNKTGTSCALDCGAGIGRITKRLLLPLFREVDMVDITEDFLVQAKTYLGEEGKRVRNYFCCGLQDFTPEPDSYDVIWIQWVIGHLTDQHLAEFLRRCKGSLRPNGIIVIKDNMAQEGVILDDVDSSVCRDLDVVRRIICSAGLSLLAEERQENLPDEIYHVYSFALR
FH mod = Identification of activators of human fumarate hydratase by quantitative high-throughput screening; Fumarate hydratase, mitochondrial (Homo sapiens), P07954; FH coupled MDH/diaphorase resazurin fluorescence, 15 min; Potency, µM (top dose mostly 79.9 µM), for the others: at the highest dose activity change, negative = inhibition, usual class: inhibitors; hit rate 0.22% among 54,000; AID 1347055, 2019; further: potency means the concentration at half of the fitted maximal effect; on the % scale 0 is the no-effect control and ±100 the full control effect; the screen sought activators but most active calls are inhibition curves; nearly all actives have a fitted effect of over 45% in size
Target sequence (P07954 whole entry, looked up): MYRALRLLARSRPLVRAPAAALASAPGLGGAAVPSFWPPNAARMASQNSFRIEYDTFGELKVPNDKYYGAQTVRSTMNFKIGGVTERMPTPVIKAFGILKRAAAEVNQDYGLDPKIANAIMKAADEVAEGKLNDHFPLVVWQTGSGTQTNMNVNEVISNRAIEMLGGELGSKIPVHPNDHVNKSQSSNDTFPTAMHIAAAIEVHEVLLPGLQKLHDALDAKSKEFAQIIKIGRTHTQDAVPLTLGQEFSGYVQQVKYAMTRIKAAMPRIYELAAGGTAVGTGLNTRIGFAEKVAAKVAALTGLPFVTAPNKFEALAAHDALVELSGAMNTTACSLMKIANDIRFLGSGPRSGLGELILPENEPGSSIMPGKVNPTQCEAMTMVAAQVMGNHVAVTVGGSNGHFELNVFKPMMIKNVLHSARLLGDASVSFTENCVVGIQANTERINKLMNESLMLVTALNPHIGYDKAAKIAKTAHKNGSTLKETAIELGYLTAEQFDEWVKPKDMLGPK
HTT-AS act = activates huntingtin-antisense promoter activity | HEK293 HTT-AS promoter firefly luciferase reporter, 24 h; response scale: percent change from vehicle, -100% = no light | Potency, µM (doses to about 57.5 µM), for the others: at the highest dose activity change, positive = activation, usual class: activators | hit rate 0.24% among 48,000 | AID 1508624; further: potency means the concentration at half of the fitted maximal effect; nearly all actives have a fitted effect of over 55% in size
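Firefly luciferase signal from promoter-reporter HEK293 cells was scaled between vehicle (0%) and zero RLU (-100%). Compounds were tested at final concentrations of up to 57.5 uM over 24 h at 37 degrees C. PTC124 at 50 uM final served as control inhibitor.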
HTT promoter inh = HTT promoter inhibition; HEK293 HTT promoter firefly luciferase reporter, 24 h; hit rate 0.93% among 48,000; Potency, µM (top dose mostly 57.5 µM), inactives show at the top dose activity change, negative = inhibition, most hits filed as inhibitors; AID 1508623; further: potency means the concentration at half of the fitted maximal effect; nearly all actives have a fitted effect of over 50% in size
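HEK293 cells carrying firefly luciferase reporters were seeded at 2,500 per well in Opti-MEM and cultured for 24 h. They were then treated with compounds at up to 57.5 uM final for 24 h at 37 degrees C before Dual-Glo luminescence readout.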
DRV1 agonist = agonists of human resolvin D1 receptor DRV1 (GPR32); O75388; CHO-K1 GPR32 beta-arrestin PathHunter luminescence, 90 min; zero percent set by DMSO-only wells; activation, % at 76.9 µM; hit rate 2.5% among 48,000; AID 1346428;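 active means activation of at least 60% and not above a set upper limit, about 1 call in 100 departs from these limits; inconclusive means activation of 40% to 60%, or above that upper limit; inactive means activation under 40%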; further: 0% is about no effect
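Readings come from a cell-based beta-arrestin complementation format: CHO-K1 GPR32 stable cells (2,500/well) treated 90 min with compounds, then beta-Gal substrate added for 1 h before chemiluminescence imaging.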
Numbers without * were called inactive; ? = inconclusive; / = no result shown; ! = a repeat was not active; [ ] = another dose, or the depositor's remark. Unless noted, the call rests on the fitted dose curve; in most records, active means well fitted curve in the direction sought with a large enough effect; inconclusive means small, poorly fitted or top-dose-only effect, or another doubt; inactive means no such curve, though single readings can be large; an effect the other way counts as inactive or inconclusive.

SMILES | NTMT1 inh | FH mod | HTT-AS act | HTT promoter inh | DRV1 agonist
O=S(=O)(Nc1cccc2cccnc12)c1ccc(Br)cc1 | 24.6% | / | / | / | /
Cc1c(-c2cnccn2)ssc1=S | 3.16µM* | / | / | / | /
CCc1cccc(C)c1Nc1c(-c2ccc(N(C)C)cc2)nc2cnccn12 | ? | ? | -20.9% | -23.4% | 92.5*
CC(=O)Nc1ccc2nc(SCc3ccccc3)sc2c1 | 4.0% | ? | ? | 29.8% | ?
Cc1cccc(NC(=O)c2c(NC(=O)C(F)(F)F)sc3c2CCCCC3)c1 | 10µM* | ? | -92.2% | 2µM* | 44.5
CCOC(=O)c1c(C)[nH]c(C)c1S(=O)(=O)N1CCC(C(=O)N2CCN(c3ccc(Cl)cc3)CC2)CC1 | ? | -8.3% | -12.5% | ? | -4.1
COc1cc(Nc2nc(SCC(=O)c3ccc(Cl)c(Cl)c3)nc3ccccc23)cc(OC)c1 | 12.1% | -9.9% | -35.7% | -23.7% | -25.5
Cc1ccc(CCNC(=O)c2ccc3[nH]c(C)c(C)c3c2)cc1 | ? | 35.5µM* | -9.5% | -14.7% | 2.3
O=C(C1CCN(c2ncnc3c2nc2n3CCCCC2)CC1)N1CCN(c2ccc(Cl)cc2)CC1 | 1.9% | -1.8% | -10.6% | -9.7% | -2.5
CCOC(=O)N1CCC(NC(=O)c2cnn(-c3ccc(OC)cc3)c2C2CCN(C(=O)OC(C)(C)C)CC2)CC1 | -4.2% | -3.2% | -2.9% | 7.2% | -6.7
COc1cc(C2c3c(-c4ccc(C)cc4)n[nH]c3C(=O)N2c2ccc(F)cc2)ccc1O (centres undefined) | -1.0% | ? | -54.9% | ? | 104.2*
Cc1ccc(Nc2nc(C(N)=O)c(NC(=O)c3ccccc3Br)s2)cc1 | ? | -7.5% | 2.6% | 3.1% | 60.9*
O=C1OC2(c3ccc(O)cc3Oc3cc(O)ccc32)c2ccccc21 | 15.5%[57.5 µM] | -26.2%[53.3 µM] | -7.2% | 9.3% | 110.6*
Cn1cnc2c(F)c(Nc3ccc(Br)cc3Cl)c(C(=O)NOCCO)cc21 | 89.1µM*! | 5.6% | -3.6% | 2.5% | 6.1
CCN(c1cccc(C)c1)S(=O)(=O)c1nnc(NC(=O)c2cccs2)s1 | 10.1% | -6.7% | -28.3% | -18.2% | 61.8*
O=C(Nc1nnc(S(=O)(=O)N2CCCc3ccccc32)s1)c1ccccc1Br | 8.4% | -22.8% | -20.1% | ? | 18.6
CCCS(=O)c1ccc2nc(NC(=O)OC)[nH]c2c1 (centres undefined) | 50.1µM*! | 5.7% | -31.4% | -25.0% | -22.9
CO[C@H]1/C=C\O[C@@]2(C)Oc3c(C)c(O)c4c(O)c(c(/C=N\N5CCN(C6CCCC6)CC5)c(O)c4c3C2=O)NC(=O)/C(C)=C\C=C/[C@H](C)[C@H](O)[C@@H](C)[C@@H](O)[C@@H](C)[C@H](OC(C)=O)[C@@H]1C | -3.9%[57.5 µM] | -15.9%[53.3 µM] | / | / | /
Cc1ccccc1NCc1cccn1-c1nnc(N2CCOCC2)s1 | -4.9% | -32.6% | -8.6% | -22.1% | 15.5
Cc1ccc(-n2nc(C(=O)N3CCN(c4cccc(C(F)(F)F)c4)CC3)c(=O)n(C)c2=O)cc1 | ? | -28.1% | -32.4% | 31.6µM* | -5.8
O=C(NCc1ccc2c(c1)CCN2C(=O)c1ccccc1)Nc1cccc(C(F)(F)F)c1 | -2.5% | -22.9% | -46.4% | 22.4µM* | 7.7
CCc1ccc(S(=O)(=O)N(C(=O)Oc2ccccc2)c2ccc3oc(C)c(C(=O)OC)c3c2)cc1 | ? | -6.7% | -90.7% | 7.94µM* | -13.1
COc1cccc(C(=O)NCCc2sc(-c3cccc(C)c3)nc2C)c1 | 10.4% | -20.2% | -1.9% | -11.4% | 19.6
CSc1ccc(CNC(=O)C2CCCN(S(=O)(=O)N(C)c3ccc(F)cc3)C2)cc1 (centres undefined) | 2.1% | -24.9% | -65.1% | 22.4µM* | -9.2
CCOC(=O)c1c(NC(=O)c2ccc(S(=O)(=O)N(CC(C)C)CC(C)C)cc2)sc2c1CCN(CC)C2 | 89.1µM* | -8.6% | -21.6% | ? | 32.9
SMILES | NTMT1 inh | FH mod | HTT-AS act | HTT promoter inh | DRV1 agonist
Cc1ccccc1C(=O)Nc1nc2nc(-c3ccccc3)cc(=O)n2[nH]1 | 10.6% | 4.5% | -0.1% | -16.6% | 11.4
O=C(NCCn1cc(SCc2ccccc2F)c2ccccc21)c1cccs1 | -4.2% | ? | -19.6% | ? | 66.5*
CCc1ccc(NC(=O)c2ccc(F)c(S(=O)(=O)N3CCC(C)CC3)c2)cc1 | -2.0% | 3.7% | -35.9% | 4.47µM* | -11.3
CC1=C(C(=O)Nc2ccc(Cl)cc2)C(c2ccc(C(F)(F)F)cc2)n2nnnc2N1 (centres undefined) | -6.2% | -17.7% | -30.9% | -17.6% | 65.0*
CCc1ccc(NC(=O)c2sc3nc(C)c(Cl)c(C)c3c2N)cc1 | -9.4% | -15.4% | 2.51µM* | 70.4% | 7.8
CN(C)CCOC(C)(c1ccccc1)c1ccc(Cl)cc1 (centres undefined) | 12.6%[57.5 µM] | 1.8% | / | / | /
COc1ccc(-c2noc(N3CCC(C(=O)N4CCN(c5ccccc5F)CC4)CC3)n2)cc1 | 12.8% | -6.9% | -47.7% | ? | -23.6
CC(C)c1ccc(NC(=O)C2CCCN(S(=O)(=O)c3cccc4nonc34)C2)cc1 (centres undefined) | 8.8% | 4.5% | -8.3% | -11.9% | 17.0
COc1ccc(OC)c(-c2cc(C(=O)Nc3cnn(Cc4ccc(Cl)cc4Cl)c3)no2)c1 | / | / | / | / | 90.6*
Cc1ccc(NC(=O)C2CCCN2S(=O)(=O)c2ccc3c(c2)n(C)c(=O)c(=O)n3C)cc1 (centres undefined) | -4.9% | -0.3% | -6.1% | -13.6% | -9.2
Cc1cc(S(=O)(=O)Nc2ccc(-c3ccc(N4CCCCC4)nn3)cc2)c(C)cc1Cl | / | / | / | / | -0.4
COc1ccc(N2CCN(C(=O)c3cccc(-n4c(C)nc5cccnc54)c3)CC2)cc1 | -4.3% | 3.7% | -21.9% | ? | 27.9
Cc1cccc(C(=O)NCCc2sc(-c3ccccc3)nc2C)c1 | ? | -8.2% | -17.9% | -19.2% | 77.7*
CCOC(=O)c1ccc(NC(=O)CN2c3ccccc3S(=O)(=O)c3ccccc32)cc1 | ? | ? | -30.2% | ? | -9.0
CC(C)Nc1cccnc1N1CCN(C(=O)c2cc3cc(NS(C)(=O)=O)ccc3[nH]2)CC1 | ? | -6.2%[53.3 µM] | -15.1% | -4.4% | 13.1
Cc1cccc(-c2nnc(SCCC(=O)O)o2)c1 | ? | 2.2% | -91.0% | 0.251µM* | 34.8
Cc1ccc(C(=O)NCC(c2ccc3c(c2)OCO3)N2CCN(c3ccc(F)cc3)CC2)cc1 (centres undefined) | 14.6% | ? | -39.8% | 22.4µM* | -31.7
Cc1ccc(-n2nc(C)c3c(C(F)(F)F)cc(-c4cccnc4)nc32)cc1Cl | 6.8% | 3.9% | -7.4% | -6.3% | 6.3
